This is part of a sample that, as a whole, favours compounds with a hit. Of some 79,000 tested, about 15% had one in any assay. Calls of active or inactive are those of the source. No stated cut-off is given here; in the data, active means growth inhibition above about 70%; inactive means the rest.
Legend:
[1] = NCI Yeast Anticancer Drug Screen. Data for the rad50 strain (AID 155);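 further: 0% = growth of vehicle-only cultures of the same strain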; settings: S. cerevisiae rad50 strain growth inhibition; at 50.0 µM; active compounds read high
Procedure, shortened: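 Vehicle-treated cultures provide the reference for the growth inhibition reported for compound-exposed, repair-deficient yeast.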

[2] = NCI Yeast Anticancer Drug Screen. Data for the mec2-1 strain (AID 157); settings: S. cerevisiae mec2-1 strain, at 50.0 µM, active compounds read high
Procedure, shortened: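 Readout is yeast growth inhibition, normalised to vehicle-treated controls, in the mec2-1 strain exposed to compound.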

[3] = NCI Yeast Anticancer Drug Screen. Data for the sgs1 mgt1 strain (AID 161);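 further: 0% = growth of cultures given vehicle only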; settings: S. cerevisiae sgs1 mgt1 strain, at 50.0 µM, active compounds read high
Procedure, shortened: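 Yeast cells carrying a defined DNA-repair defect were exposed to test compounds. Growth inhibition was measured relative to vehicle-treated controls.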

[4] = NCI Yeast Anticancer Drug Screen. Data for the cln2 rad14 strain (AID 165);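 further: 0% = growth equal to vehicle treated cultures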; settings: S. cerevisiae cln2 rad14 strain, at 50.0 µM, active compounds read high
Procedure, shortened: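 Relative to vehicle controls, growth inhibition of compound-treated cln2 rad14 yeast was recorded.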

[5] = NCI Yeast Anticancer Drug Screen. Data for the bub3 strain (AID 167); settings: S. cerevisiae bub3 mutant strain, at 50.0 µM, active compounds read high
Procedure, shortened: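 Mutant yeast screening strain plus compound; vehicle-treated cultures serve as the 0% inhibition reference.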

[6] = NCI Yeast Anticancer Drug Screen. Data for the mlh1 rad18 strain (AID 175); settings: S. cerevisiae mlh1 rad18 strain growth inhibition; at 50.0 µM; active compounds read high
Procedure, shortened: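 Test agents were incubated with a yeast strain of defined genotype (DNA damage repair defect). Inhibition of growth was derived by comparison with vehicle-exposed cultures.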

Measured: growth inhibition

O=C(NNC(=O)c1cccc2ccccc12)c1ccccc1F
inactive: [1] -16.6% | [2] -12.6% | [3] -13.9% | [4] 1.35% | [5] -11.6% | [6] -15.9%

C1=[N+](c2ccccc2)CCN1c1ccccc1
inactive: [1] -0.7% | [2] -18.9% | [3] -22.1% | [4] -27.3% | [5] -32.1% | [6] -20.5%

N#CC1=CCc2ccccc2N1C(=O)Oc1ccccc1
inactive: [1] 58.5% | [2] 12.7% | [3] 50% | [4] 19.4% | [5] 64.6% | [6] 47.2%

CN1NC(c2ccccc2)=NN=C1c1ccccc1
inactive: [1] -8.5% | [2] 21.9% | [3] 11.3% | [4] 0.75% | [5] 15.8% | [6] 3.65%

N#Cc1[nH]cnc1O
inactive: [1] -9.6% | [2] -10.4% | [3] -11.4% | [4] 7.7% | [5] 17.4% | [6] -5.85%

Cc1cccc2c1Oc1ccccc1C2N1C(=O)c2ccccc2C1=O (stereo unspecified)
inactive: [1] 6.65% | [2] 2.5% | [3] 4.9% | [4] 25.4% | [5] 9.95% | [6] 6.35%

Nc1ccc(C(=O)CC(N)C(=O)O)cc1O (stereo unspecified)
inactive: [1] -9.7% | [2] 21.4% | [3] -6.9% | [4] -17.9% | [5] 6.95% | [6] 11.3%

O=C(Nc1ccccc1C(F)(F)F)Oc1ccc(Cl)cc1Cc1ccccc1
active: [1] 99.4% | [2] 99.6% | [3] 99.7% | [4] 99.3% | [5] 99.2% | [6] 99.5%

CCOc1ccccc1C=Nc1cc(C(C)C)c(O)cc1C
inactive: [1] -10.2% | [2] -17.2% | [3] 5.6% | [4] -4.6% | [5] 0.85% | [6] -12.3%

CC(CO)(CO)N1C(=O)C2C3c4ccccc4C(c4ccccc43)C2C1=O (stereo unspecified)
inactive: [1] -2% | [2] 1.05% | [3] 1.65% | [4] -3.15% | [5] -3.95% | [6] -28.7%

Cc1cc(C(C)C)cc(C(C)C)c1
inactive: [1] -6.25% | [2] -13.9% | [3] -9.45% | [4] -4% | [5] -0.85% | [6] 7.95%

C1=COC(C2NCCCN2)CC1 (stereo unspecified)
inactive: [1] -5.9% | [2] 8.25% | [3] -2.6% | [4] -68.8% | [5] -26.5% | [6] -3.7%

CCCCN(CCCC)C1=Nc2ccccc2-n2c(nnc2C(=O)OCC)C1
inactive: [1] 24.4% | [2] 44.5% | [3] 22.9% | [4] 15.2% | [5] 52% | [6] 50.4%

CN(C)c1ccc2[nH]cc(C(=O)O)c(=O)c2c1
inactive: [1] 4.15% | [2] 6.6% | [3] 10.3% | [4] -1.05% | [5] 28.8% | [6] 7.35%

O=C(NNC(=O)c1ccc2ccccc2c1)c1ccc(Cl)c(Cl)c1
inactive: [1] -13.3% | [2] -23.3% | [3] -2.65% | [4] 17.1% | [5] -5.25% | [6] -14.1%

O.O.[Cl][Pt+2][Cl].[NH-]CC1(C[NH-])CCCCC1
inactive: [1] 10.4% | [2] 5.7% | [3] 11.8% | [4] 18.5% | [5] 8.75% | [6] -30.1%

CNC(=O)C1CCC(=O)N1Cc1c[nH]c2ccccc12 (stereo unspecified)
inactive: [1] -4.6% | [2] -8.65% | [3] -1.75% | [4] 2.25% | [5] 8.75% | [6] -5.45%

CNC(=O)OCc1c(-c2ccccc2)c(-c2ccccc2)n(C)c1COC(=O)NC
active: [6] 87.8%
inactive: [1] 37.6% | [2] 22.5% | [3] 51.7% | [4] 15.8% | [5] 33.2%

c1ccc(O[Si](Oc2ccccc2)(Oc2ccccc2)Oc2ccccc2)cc1
inactive: [1] 5.65% | [2] -18.7% | [3] 5.5% | [4] 5.1% | [5] -7.3% | [6] 6.05%

CCCCCCCCOC(=O)c1cc([N+](=O)[O-])c(Sc2ncnc3nc[nH]c23)c([N+](=O)[O-])c1
inactive: [1] 32% | [2] 30% | [3] 25.9% | [4] 11.8% | [5] 16.1% | [6] 24.2%

O/N=C/c1cccc[n+]1Cc1ccccc1
inactive: [1] -4% | [2] 6.3% | [3] 0.95% | [4] -23.9% | [5] 4.85% | [6] 1.25%

CCOC(=O)NC(=O)c1cn(C2CCCCC2)c(=O)[nH]c1=O
inactive: [1] -14.2% | [2] -3.95% | [3] -5.9% | [4] 21.9% | [5] -0.7% | [6] 3.35%

Cc1[nH]c2c(C)ccc(C)c2c1CC(=O)O
inactive: [1] 29.7% | [2] -15.1% | [3] -40.8% | [4] 17.1% | [5] -24.1% | [6] 10.2%

Cc1cc(NC(=O)C(=O)CC(=O)c2ccc(Cl)s2)no1
inactive: [1] -51.3% | [2] 4.95% | [3] -8.55% | [4] -56.4% | [5] -6.7% | [6] -2.6%

COc1ccc(C(CC(=O)O)c2cc3c(cc2OC)OCO3)cc1 (stereo unspecified)
inactive: [1] -4% | [2] -9.85% | [3] 3.8% | [4] 0.25% | [5] 1.1% | [6] -1.75%

Clc1ccc(-c2nc3ccccc3cc2N2CCCCC2)cc1
inactive: [1] 26.4% | [2] 1.45% | [3] 12.3% | [4] -38.5% | [5] -1.15% | [6] -7.7%

CC1(C)N=C(/C(Cl)=[N+](/[O-])C(=O)c2ccc(F)cc2)C(C)(C)N1O
inactive: [1] -15.5% | [2] -35.3% | [3] -27.2% | [4] 16.7% | [5] -25.8% | [6] -25.9%

CN(C)CCN1CC2C3CCCCC3=C3CCCCC3C2C1 (stereo unspecified)
inactive: [1] -0.45% | [2] 10.1% | [3] 31.9% | [4] -24.4% | [5] 23.8% | [6] 37.9%

O=[N+]([O-])c1ccc(-c2ccncc2)cc1
inactive: [1] -32% | [2] -31.9% | [3] -19.4% | [4] 20.6% | [5] -18.1% | [6] -9.05%

CC(C)=Nn1cnc(C(=N)C#N)c1N
inactive: [1] 22.9% | [2] 3.5% | [3] -0.9% | [4] 14.5% | [5] 4.8% | [6] -7.45%

O=[N+]([O-])c1ccc(N=N/C(Cc2ccccc2)=N\Nc2ccccc2)cc1
inactive: [1] 31.4% | [2] 12.9% | [3] -0.2% | [4] 22.6% | [5] -10.4% | [6] 4.65%

NC(=O)NC(N)=O
inactive: [1] 13.3% | [2] -10.4% | [3] -9.95% | [4] -34.1% | [5] 18.9% | [6] 21.9%

COC(=O)c1c(C(=O)c2ccccc2)nnn1-c1cccc(C(F)(F)F)c1
inactive: [1] -14.1% | [2] -32.7% | [3] -19% | [4] -3.85% | [5] -28.7% | [6] 0.35%

CC(C)(N)CNCCO
inactive: [1] -3.25% | [2] 2.05% | [3] -8.9% | [4] -18.1% | [5] -1.7% | [6] 0.4%

Br/C=C/c1ccccc1
inactive: [1] 23.6% | [2] 11.3% | [3] 0.6% | [4] -14.7% | [5] 5.85% | [6] 46.1%

O=C(O)COc1ccccc1P(=O)(c1ccccc1)c1ccccc1
inactive: [1] 23.1% | [2] 17.4% | [3] 9.7% | [4] 35.8% | [5] 22.4% | [6] 23%

O=C[C@@H](CO)O[C@H](C=O)c1c[nH]c(=O)[nH]c1=O
inactive: [1] -24.1% | [2] -13.2% | [3] -23.9% | [4] -10.5% | [5] -36.5% | [6] -54.5%

NC(=S)N/N=C/c1ccc(OC(F)(F)F)cn1
inactive: [1] 27.1% | [2] 28.1% | [3] 46.5% | [4] 10.3% | [5] 59.5% | [6] 40.6%

O=C(O)c1c(-c2ccc(Cl)cc2)c(-c2ccc(Cl)cc2)nn(CCO)c1=O
inactive: [1] 33.8% | [2] 25.8% | [3] 33.4% | [4] 7.4% | [5] 1.5% | [6] 35.6%

CCOC(=O)C1SC(=Nc2ccc(Cl)cc2Cl)N=C1C (stereo unspecified)
inactive: [1] -0.75% | [2] -10.3% | [3] 4.4% | [4] -19.2% | [5] -2.85% | [6] -10.8%

CCOC(=O)c1c(C)c2c(n1Cc1ccccc1)CCCC2=O
inactive: [1] 15.5% | [2] 11.4% | [3] 38.5% | [4] 12.7% | [5] 23.9% | [6] 19.4%
